Shown are actives, neighbours in structure and some others; about 28% of the full set was active somewhere.
CYP2C9 inh = blockers of cytochrome P450 2C9 activity – biochemical, luminescence, ADME assay, primary screen; CYP2C9 Supersomes, luciferin-H conversion; actives 20% (n = 96,000); inhibition, % at 5 µM;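 active = blocking of liver enzyme CYP2C9 beyond about 50% at 5 µM, limit read from the data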
CYP2C19 inh = blockers of cytochrome P450 2C19 activity – biochemical, luminescence, ADME assay, primary screen; P33261; CYP2C19 Supersomes, luciferin-H EGE luminescence, 30 min; inhibition, % at 5 µM; actives 21% (n = 96,000);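 active = CYP2C19 inhibition above a set limit at 5 µM in the primary screen, cut at about 50% in these data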;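 note: plate controls were negative control wells for no effect and 2.5 mM tranylcypromine positive control for full effect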
Pyk2 oligo antag = antagonists of Pyk2 self-association, primary screen, Q293 cells, FERM NanoBiT luminescence, HTS; Protein-tyrosine kinase 2-beta (Homo sapiens), Q14289; active compounds read low; z-score (the deposit names both 25 µM and 10 µM); actives 0.83% (n = 99,000); AID 1347419, 2020;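 active = Z-score of -3 or lower, scaled per plate to the spread of control and sample wells; inactive = z-score above -3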;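 note: negative z-score means lost luminescence so less FERM oligomerization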
Target sequence (Q14289 whole entry, looked up): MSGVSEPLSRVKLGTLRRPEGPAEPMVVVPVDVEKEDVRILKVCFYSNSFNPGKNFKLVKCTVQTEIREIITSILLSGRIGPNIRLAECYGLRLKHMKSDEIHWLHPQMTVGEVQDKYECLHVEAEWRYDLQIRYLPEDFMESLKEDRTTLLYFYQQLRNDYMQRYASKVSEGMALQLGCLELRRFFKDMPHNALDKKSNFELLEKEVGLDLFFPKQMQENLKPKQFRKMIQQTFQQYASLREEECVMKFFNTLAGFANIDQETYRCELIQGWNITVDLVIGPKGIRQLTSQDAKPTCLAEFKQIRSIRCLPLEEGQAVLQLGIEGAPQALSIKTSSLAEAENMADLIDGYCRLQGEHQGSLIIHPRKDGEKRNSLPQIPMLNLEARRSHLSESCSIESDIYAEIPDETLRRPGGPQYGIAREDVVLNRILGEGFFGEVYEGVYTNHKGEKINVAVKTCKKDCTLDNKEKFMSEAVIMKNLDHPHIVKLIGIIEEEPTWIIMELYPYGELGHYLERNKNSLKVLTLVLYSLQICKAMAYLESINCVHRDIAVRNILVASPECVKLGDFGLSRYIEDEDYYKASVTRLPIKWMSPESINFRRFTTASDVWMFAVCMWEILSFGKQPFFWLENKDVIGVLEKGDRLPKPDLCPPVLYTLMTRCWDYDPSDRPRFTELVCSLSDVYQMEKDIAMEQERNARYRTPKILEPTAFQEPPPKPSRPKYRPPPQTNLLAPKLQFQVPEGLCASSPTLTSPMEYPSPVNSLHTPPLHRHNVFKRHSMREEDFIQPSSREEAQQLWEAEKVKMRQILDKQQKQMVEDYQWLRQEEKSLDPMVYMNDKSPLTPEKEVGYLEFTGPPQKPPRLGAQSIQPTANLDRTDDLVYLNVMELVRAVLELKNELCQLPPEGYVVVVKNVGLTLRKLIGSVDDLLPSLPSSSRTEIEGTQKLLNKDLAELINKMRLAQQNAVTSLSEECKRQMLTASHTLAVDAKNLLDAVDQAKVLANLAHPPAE
CYP2C9 activ = human CYP2C9 activators, primary screen, biochemical, luminescence. Cytochrome P450 2C9 (Homo sapiens), P11712. recombinant CYP2C9, luciferin-H conversion; active compounds read high; factor 1 = untreated enzyme, 0 = blocked. activation factor at 5 µM. actives 1.4% (n = 96,000). AID 1024, 2008;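 active = activation factor of 2 or more for CYP2C9 at a 5 µM dose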;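 note: 0 = sulfaphenazole-blocked wells and 1 = vehicle-only wells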
CYP2C19 act = human CYP2C19 activators, primary screen, biochemical, luminescence. Cytochrome P450 2C19 (Homo sapiens), P33261. recombinant CYP2C19, luciferin-H EGE luminescence; active compounds read high; 0 = fully inhibited enzyme, 1 = untreated enzyme. activation factor at 5 µM. 96,000 tested, under 10 active. AID 1025, 2008;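 active = activation factor of at least 2 at 5 µM in the primary screen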;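 note: 0 = wells with 2.5 mM tranylcypromine and 1 = vehicle-only wells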
* marks the source's active call; other numbers are inactive results.

Results for COc1ccc(C2=Nn3c(nnc3-c3ccccc3OC)SC2)cc1OC ?
CYP2C9 inh: 53*; CYP2C19 inh: 65*; Pyk2 oligo antag: -1.1; CYP2C9 activ: 0.5; CYP2C19 act: 0.4

Results for CCOC(=O)c1cnc(SCC(=O)c2ccc3c(c2)OCCO3)nc1N ?
CYP2C9 inh: 52*; CYP2C19 inh: 17; Pyk2 oligo antag: 0.67; CYP2C9 activ: 0.5; CYP2C19 act: 0.8

How did COc1ccccc1C1CC(c2cccs2)=Nc2ccccc2S1 (stereo not drawn) do in these assays?
CYP2C9 inh: 80*; CYP2C19 inh: 90*; Pyk2 oligo antag: -0.71; CYP2C9 activ: 0.2; CYP2C19 act: 0.1

How did C=CCSc1nc2ccccc2n1Cc1nnc(-c2cccs2)o1 do in these assays?
CYP2C9 inh: 53*; CYP2C19 inh: 67*; Pyk2 oligo antag: 0.33; CYP2C9 activ: 0.5; CYP2C19 act: 0.3

What do the screens show for `NC(=O)CN1C(=O)C2C3C=CC(C3)C2C1=O` (stereo not drawn)?
CYP2C9 inh: -6; CYP2C19 inh: -8; Pyk2 oligo antag: 0.69; CYP2C9 activ: 1.1; CYP2C19 act: 1.1

Results for Cc1cc(NC(=O)c2cccc(S(=O)(=O)N3CCCCCC3)c2)no1 ?
CYP2C9 inh: 27; CYP2C19 inh: 15; Pyk2 oligo antag: 1.1; CYP2C9 activ: 0.7; CYP2C19 act: 0.8

How did CC1C/C(=N\NC(=S)NC(C)C)CC(C)(C)C1 (stereo not drawn) do in these assays?
CYP2C9 inh: 51*; CYP2C19 inh: 88*; Pyk2 oligo antag: 0.03; CYP2C9 activ: 0.5; CYP2C19 act: 0.1

Results for Cc1cccc(NCCNc2cccc(C)c2)c1 ?
CYP2C9 inh: 6; CYP2C19 inh: 47; Pyk2 oligo antag: 0.13; CYP2C9 activ: 0.9; CYP2C19 act: 0.5

How did CC1(C)CC(=O)c2sc(NC(=O)CCS(=O)(=O)c3ccccc3)nc2C1 do in these assays?
CYP2C9 inh: -6; CYP2C19 inh: -14; CYP2C9 activ: 1.1; CYP2C19 act: 1.1

How did O=C(NCCCn1ccnc1)/C(=C/c1ccco1)NC(=O)c1ccccc1 do in these assays?
Pyk2 oligo antag: 0.38

What do the screens show for `O=C(Cc1ccccc1)N[C@H](c1ccccc1)P(=O)(O)CO`?
CYP2C9 inh: -4; CYP2C19 inh: -6; Pyk2 oligo antag: -0.7; CYP2C9 activ: 1; CYP2C19 act: 1.1

Results for COc1ccc(CNc2oc(-c3ccccc3)nc2C#N)cc1 ?
CYP2C9 inh: 84*; CYP2C19 inh: 27; CYP2C9 activ: 0.2; CYP2C19 act: 0.7

Results for COc1cc(C2N(c3cccc(Cl)c3)C(=O)C3CCCN32)cc(OC)c1OC (stereo not drawn) ?
CYP2C9 inh: 17; CYP2C19 inh: 43; CYP2C9 activ: 0.8; CYP2C19 act: 0.6

How did COc1ccc(-n2c(C)cc(C(=O)Cn3nnc4ccccc4c3=O)c2C)cc1 do in these assays?
CYP2C9 inh: 83*; CYP2C19 inh: 60*; Pyk2 oligo antag: -0.59; CYP2C9 activ: 0.2; CYP2C19 act: 0.4

How did CCOC(=O)N1CCN(C(=O)c2ccc(N(C)S(C)(=O)=O)cc2)CC1 do in these assays?
CYP2C9 inh: -4; CYP2C19 inh: -5; Pyk2 oligo antag: 0.04; CYP2C9 activ: 1; CYP2C19 act: 1.1

Results for COc1ccccc1OCCn1c(=O)sc2ccccc21 ?
CYP2C9 inh: 66*; CYP2C19 inh: 68*; Pyk2 oligo antag: 0.7; CYP2C9 activ: 0.3; CYP2C19 act: 0.3

Results for C=CCn1c(SCCOc2ccc(OC)cc2)nnc1C(CO)NC(=O)c1ccc(OC)cc1 (stereo not drawn) ?
CYP2C9 inh: 88*; CYP2C19 inh: 46; Pyk2 oligo antag: 2; CYP2C9 activ: 0.1; CYP2C19 act: 0.5

How did CCCNS(=O)(=O)c1ccc(OCC(=O)NCc2ccc3c(c2)OCO3)cc1 do in these assays?
CYP2C9 inh: 62*; CYP2C19 inh: 54*; Pyk2 oligo antag: -2; CYP2C9 activ: 0.4; CYP2C19 act: 0.5

What do the screens show for `CS(=O)(=O)N(CC(=O)N1CCN(c2ccccc2)CC1)c1cc(C(F)(F)F)ccc1Cl`?
CYP2C9 inh: -112; CYP2C19 inh: 26; Pyk2 oligo antag: 0.1; CYP2C9 activ: 2.1*; CYP2C19 act: 0.7

Results for CCn1cc(SCC(=O)N2CCOCC2)c2ccccc21 ?
CYP2C9 inh: 0; CYP2C19 inh: 59*; CYP2C9 activ: 1; CYP2C19 act: 0.4

How did Cc1ccc(S(=O)(=O)N2CCC(C(=O)Nc3ccccc3N3CCCCC3)CC2)cc1 do in these assays?
CYP2C9 inh: 87*; CYP2C19 inh: 80*; Pyk2 oligo antag: -1.3; CYP2C9 activ: 0.1; CYP2C19 act: 0.2

Screening results (PubChem BioAssay)
